Screens (PubChem BioAssay)
PLK1 PBD inh – inhibitors of human PLK1 polo-box domain binding; P53350; Plk1 PBD binding of FITC phosphopeptide, fluorescence polarization; Potency, µM, inactives show max response, negative = inhibition, most hits filed as inhibitors; 2.8% of 360,000 active; AID 720504; also: series mostly up to about 57 µM; nearly all actives have a fitted effect of over 65% in size
KAT2A inh – blocks human GCN5L2 histone acetyltransferase; GCN5L2 HAT assay, ThioGlo1 CoA-SH fluorescence; Potency, µM (titrated, usually from 58.9 µM), inactives show at the top dose activity change, negative = inhibition, usual class: inhibitors; 0.21% of 390,000 active; AID 504327
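Preincubate 20nM GCN5L2 with compound 15 min, RT → add 50uM ThioGlo1 + 75uM H3(1-25) + 70uM acetyl-CoA → read fluorescence 0 and 20 min. Primary qHTS; fluorescent artifacts likely.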
VDR inhibitor – inhibitors of human vitamin D receptor; P11473; VDR-SRC2-3 peptide fluorescence polarization, 2 h; Potency, µM, for inactives: max response, negative = inhibition, usual class: inhibitors; 0.93% of 400,000 active
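FP read-out; VDR + SRC2-3 coactivator peptide; 23 nl compound by pintool; 2 h RT incubation; reagents held at 4 deg C, protected from light.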
TDP1 cell noCPT – qHTS for Inhibitors of human tyrosyl-DNA phosphodiesterase 1 (TDP1): qHTS in cells in absence of CPT. DT40 Tdp1-/- hTDP1 cells, no CPT, ATP luminescence, 48 h. Potency, µM (titrated, usually from 46.2 µM), inactives show at the top dose activity change, negative = growth inhibition, most hits filed as inhibitors. 15% of 420,000 active. AID 686978, 2013; also: nearly all actives have a fitted effect of over 55% in size
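Growth of hTDP1-complemented DT40 Tdp1-knockout cells is measured by ATP luminescence after at least 48 hr compound exposure at 37 °C, with DMSO substituting for the 20 nM CPT used in the parallel screen.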
TDP1 cell CPT – growth inhibition of DT40 Tdp1-/-;hTDP1 cells with camptothecin (screen for TDP1 inhibitors). Potency, µM (doses to about 46.2 µM), without a hit: at the top dose activity change, negative = growth inhibition, most hits filed as inhibitors. chicken DT40 Tdp1-/-;hTDP1 cells + 20 nM CPT, ATP luminescence, 48 h. 12% of 420,000 active; also: nearly all actives have a fitted effect of over 55% in size
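Chicken DT40 Tdp1-/- cells complemented with human TDP1, 400 cells/well, exposed to compounds plus 20 nM camptothecin for at least 48 h at 37 C; viability read as ATP content by CellTiter-Glo luminescence.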
TDP1 block – blocks human tyrosyl-DNA phosphodiesterase 1; Q9NUW8; recombinant TDP1, AlphaScreen DNA substrate cleavage; Potency, µM (doses to about 130 µM), for inactives: at the top dose activity change, negative = inhibition, most hits filed as inhibitors; 0.28% of 350,000 active; AID 485290; also: nearly all actives have a fitted effect of over 40% in size
Target sequence (Q9NUW8 whole entry, looked up): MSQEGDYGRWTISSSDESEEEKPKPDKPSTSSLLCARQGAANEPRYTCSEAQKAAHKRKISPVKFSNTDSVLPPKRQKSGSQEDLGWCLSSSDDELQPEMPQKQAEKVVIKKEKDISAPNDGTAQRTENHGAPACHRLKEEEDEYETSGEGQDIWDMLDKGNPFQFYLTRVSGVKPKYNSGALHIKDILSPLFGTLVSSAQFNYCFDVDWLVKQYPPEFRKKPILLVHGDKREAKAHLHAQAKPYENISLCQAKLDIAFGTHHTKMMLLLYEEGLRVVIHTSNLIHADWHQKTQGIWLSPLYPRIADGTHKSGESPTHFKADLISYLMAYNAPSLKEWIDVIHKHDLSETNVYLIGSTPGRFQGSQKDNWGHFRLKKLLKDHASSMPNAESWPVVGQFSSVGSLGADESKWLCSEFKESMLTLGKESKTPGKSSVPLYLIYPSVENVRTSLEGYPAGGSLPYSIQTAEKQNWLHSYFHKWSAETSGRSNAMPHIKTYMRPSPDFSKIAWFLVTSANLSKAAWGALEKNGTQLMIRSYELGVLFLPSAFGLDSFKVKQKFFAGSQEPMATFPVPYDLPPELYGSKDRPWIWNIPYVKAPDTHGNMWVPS
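Tdp1 1 nM final; 15 min RT w/ cpd; substrate 15 nM, 5 min; beads 10 ug/ml, 10 min; AlphaScreen read. Neg ctrl: no enzyme.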
Starred values were filed as active, the others as inactive; ? = inconclusive; · = no result shown; ! = not confirmed by another sample; [ ] = dose if it differs, or a comment. Most compounds without a hit are left out; they make up all but 18% or so of the library. Calls follow the shape of the dose curve; as a rule, active = well fitted curve in the direction sought with a large enough effect; inconclusive = small, poorly fitted or top-dose-only effect, or another doubt; inactive = no such curve, though single readings can be large; an effect the other way counts as inactive or inconclusive. % is scaled to controls: 0 for no effect and ±100 for the full control effect; potency is read from the fitted curve at half-maximal effect.

SMILES	PLK1 PBD inh	KAT2A inh	VDR inhibitor	TDP1 cell noCPT	TDP1 cell CPT	TDP1 block
COC(=O)C1=C(C(=O)OC)[C@@H]2Nc3ccccc3[C@@]23C[C@@H](C(=O)OC)N(S(=O)(=O)c2ccc(Br)cc2)C3=N1	·	·	·	·	·	11.3%[12.3 µM]
CSCc1cc(N2CCOCC2)nc(SCc2ccc(Cl)c(Cl)c2)n1	-12.1%	?	-0.4%	-16.4%	20.6µM*	9.2%
CCOc1ccccc1-n1nnc(-c2nc(-c3ccccc3C)no2)c1C	·	-4.6%	8.6%	?	?	2.6%
CC(=O)SC1CC2=CC(=O)CC[C@]2(C)C2CC[C@@]3(C)[C@@H](CC[C@@]34CCC(=O)O4)C12 (some centres not stated)	·	·	·	·	·	13.5%[56.1 µM]
Cc1ccc(-c2nc(S(=O)(=O)c3ccc(C)cc3)c(N(C)C)o2)cc1	-6.0%	-2.5%	?	23.1µM*	?	4.1%
CC(=O)c1ccc2c(c1)N(CCCN1CCC(CCO)CC1)c1ccccc1S2	-10.7%	-12.5%	-4.1%	?	11.4µM*!	12.8%[21 µM]
CCc1ccc(OCCOCCN2CCN(C)CC2)cc1	-1.1%	-12.6%	-5.5%	?	-16.3%	·
CC(=O)c1ccc(NC(=O)c2cc(C3CC3)nc3c2c(C)nn3-c2ccc(C)cc2)cc1	·	26.2%	15.5%	-26.7%	-25.0%	6.3%
CCCc1ccc(S(=O)(=O)N2CCN(C(=O)CN3C(=O)NC(C)(C4CC4)C3=O)CC2)cc1 (configuration not stated)	-1.7%	·	·	-22.1%	-6.0%	·
CN(CC(=O)O)c1ccc(/C=C/c2ccnc3ccccc23)cc1	·	·	·	20µM*	11.2µM*	·
CCOC(=O)c1cnc2ccc(OCC)cc2c1N1CCN(c2ccccc2OC)CC1	-5.4%	-5.5%	-11.0%	11.6µM*	?	7.9%
COc1ccc(/C=N/Nc2cc(C)nc(-n3nc(C)cc3C)n2)c(OC)c1	0.9%	-13.6%	-2.1%	1.64µM*	1.46µM*	10.8%
Cc1cccc(CN2Cc3cccc4c3[C@H](C=CC4)CC2=O)c1	·	·	·	20µM*	15.8µM*	·
NC(=O)C12CCCC(Br)(CCC1)C2	-21.0%	0.8%	-0.7%	-5.4%	16.6%	·
CCCCN(C(=O)CC1CCCC1)c1c(N)n(Cc2ccccc2)c(=O)[nH]c1=O	-3.4%	·	·	-15.2%	-10.4%	·
CCCCCCCCN(CCCCCCCC)c1ccc(/C=C/c2ccnc3ccccc23)cc1	·	·	·	-21.5%	-2.5%	·
COc1cc(-c2nnc(Sc3ccc(C(F)(F)F)cc3[N+](=O)[O-])o2)cc(OC)c1OC	-13.5%	-0.2%	12.0%	23.1µM*	20.6µM*	2.3%
COC(=O)c1ccc(N2C(c3cc(OC)cc(OC)c3)=Cc3ccc(-c4cnc(OC)nc4)cc3C2CC(=O)C2CC2)cc1 (configuration not stated)	-1.0%	·	·	-28.8%	-21.1%	·
O=C(c1ccccc1)N1CCC(c2nc3ccccc3o2)CC1	·	-2.1%	5.5%	?	?	1.6%
CC1(C(=O)Nc2ccc(Cl)c(Cl)c2)CCN1Cc1ccccc1OC(F)F (configuration not stated)	-7.1%	·	·	11.6µM*	16.4µM*	·
CCc1ccccc1NC(=O)C(=O)NCC(c1cccnc1)N1CCN(c2ccccc2F)CC1 (configuration not stated)	·	-7.0%	4.4%	14.6µM*	?	-3.9%
COc1cccc(C2CC(=O)Nc3c2c(=O)nc2c(C)cccn32)c1 (configuration not stated)	·	-2.7%	-19.7%	·	·	1.9%
COc1cccc(Nc2nc3cc(C)ccc3cc2C)c1	2.8%	·	·	?	?	·
Cc1ccc(-n2nc(C(=O)N3CCOCC3)cc2-c2ccc(Cl)cc2)cc1	6.6%	-3.9%	1.2%	?	?	-1.1%
Cc1cc(C)nc(/N=C(\NC(=O)C(C)(C)C)Nc2ccccc2)n1	-5.3%	-6.1%	-0.1%	-0.3%	17.7%	1.2%
SMILES	PLK1 PBD inh	KAT2A inh	VDR inhibitor	TDP1 cell noCPT	TDP1 cell CPT	TDP1 block
Cc1nn(-c2ccccn2)c2nc(-c3cccs3)cc(C(=O)N3CCOCC3)c12	11.9µM*	-23.2%	?	?	?	7.1%
O=C1C[C@H]2[C@H](CO)[C@@H](OC(=O)c3ccc(-c4ccccc4)cc3)C[C@H]2O1	1.8%	-5.3%	2.8%	16.4µM*	?	3.7%
O=C(CN1CCOCC1)Nc1ccc2c(c1)OCO2	10.6µM*	-2.2%	-13.7%	3.3%	?	-8.0%
CS(=O)(=O)Nc1cccc(-c2cncnc2NCc2ccccc2)c1	·	-7.8%	?	10.0%	-3.0%	·
COC1=C(Nc2ccc(C)cc2)C(=O)c2ccccc2C1=O	-11.1%	0.4%	?	16.4µM*	?	10.6%
Cc1ccc(-n2[nH]c(C)c(C=Nc3cc(C)ccn3)c2=O)cc1	-13.6%	-5.2%	-0.4%	?	?	-1.1%
C/C(=N\NC(=O)c1cc(-c2ccncc2)nc2ccccc12)c1ccc(N2CCOCC2)cc1	29.9µM*	-14.9%	-16.0%	?	?	1.6%
N#C/C(=C\C=C\c1ccccc1[N+](=O)[O-])C(=O)NC1CCCCC1	-6.4%	-8.5%	19.3%	9.2µM*	9.2µM*	8.9%
CN1CCN(CCOc2ccc(Cl)c(Cl)c2)CC1	4.1%	-0.8%	-6.8%	?	16.4µM*	-2.7%
C[C@@H]1CC=C[C@H]2[C@H]1C(=O)N(Cc1ccccc1)[C@H]2c1ccc(F)c(/C=C/c2ccccc2)c1	-7.8%	1.8%	-3.7%	8.2µM*	8.2µM*	-2.4%
C[C@@H](c1ccccc1)N1C[C@H](COCc2ccccc2)Oc2cc(N3CCC[C@H]3CO)ccc2S1(=O)=O	6.8%	·	·	?	?	·
COc1ccc(CNC(=O)c2ccc(-n3ccnc3)c3ccoc23)cc1OC	-6.2%	·	·	?	18.4µM*	·
Cc1ccc(Nc2sc(C(=O)c3ccccc3)c(N)c2C(N)=O)cc1	·	-0.9%	-3.6%	?	?	5.4%
CC(C)(C)c1nc(CN2CCOCC2)cc(CN2CCOCC2)c1O	4.0%	-4.1%	-8.8%	?	-21.5%	9.8%
